# Cruzain inh Det: qHTS Assay for Promiscuous and Specific Inhibitors of Cruzain (with detergent). 200,000 compounds, 0.43% hits. purified cruzain, Z-FR-AMC fluorescence, 0.01% Triton. Potency, µM, for inactives: max response, negative = inhibition, usual class: inhibitors. Cruzipain (Trypanosoma cruzi), P25779. AID 1478, 2009;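 further: plate controls were neutral wells for no effect and buffer without enzyme for full effect; nearly all actives have a fitted effect of over 40% in size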
# Target sequence (P25779 123-467 limits assumed): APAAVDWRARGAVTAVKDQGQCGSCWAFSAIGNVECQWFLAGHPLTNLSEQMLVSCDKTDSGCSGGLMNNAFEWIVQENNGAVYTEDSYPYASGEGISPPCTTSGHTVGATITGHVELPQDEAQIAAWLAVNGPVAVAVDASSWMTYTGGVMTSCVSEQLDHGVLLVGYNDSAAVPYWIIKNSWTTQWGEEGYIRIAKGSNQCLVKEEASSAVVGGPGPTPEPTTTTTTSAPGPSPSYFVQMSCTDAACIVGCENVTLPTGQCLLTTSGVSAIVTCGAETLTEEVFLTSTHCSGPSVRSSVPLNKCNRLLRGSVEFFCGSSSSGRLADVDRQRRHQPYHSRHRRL
#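 Purified cruzain (1.5 nM final) was preincubated with compounds for 15 min at room temperature in 100 mM sodium acetate pH 5.5, 5 mM DTT, 0.01% Triton X-100. Reaction started with 2 uM Z-FR-AMC; AMC fluorescence change over 60 s gave activity.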
# Cruzain inh noDet: qHTS Assay for Promiscuous and Specific Inhibitors of Cruzain (without detergent) | purified cruzain, Z-FR-AMC fluorescence, no detergent | Potency, µM, for the others: max response, negative = inhibition, hits mostly inhibitors | Cruzipain (Trypanosoma cruzi), P25779 | 200,000 compounds, 2.3% hits;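 further: plate controls were enzyme without inhibitor for no effect and buffer without enzyme for full effect; nearly all actives have a fitted effect of over 40% in size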
#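 Detergent-free condition (0.00005% Triton X-100) in acetate buffer pH 5.5 with DTT. 1.5 nM enzyme and compound were pre-mixed 15 min, then 2 uM Z-FR-AMC substrate added; reaction progress from fluorescence change between first and third reads (60 s).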
# An asterisk follows results filed as active; ? = inconclusive. Sampled rows, rich in hits. Any-hit rate of the full collection: about 2.4%. The call rests on the fitted dose curve; in most records, active means well fitted curve in the direction sought with a large enough effect; inconclusive means small, poorly fitted or top-dose-only effect, or another doubt; inactive means no such curve, though single readings can be large; an effect the other way counts as inactive or inconclusive. Potency means the concentration at half of the fitted maximal effect.
SMILES,Cruzain inh Det,Cruzain inh noDet
COc1ccc(S(=O)(=O)N2CCC(c3nnnn3-c3ccccc3)CC2)cc1OC,4.4%,6.7%
CCOC(=O)CC(=O)CSc1nc2c(c(-c3cccs3)c1C#N)CCC2,-7.9%,-6.2%
Cc1cc(C)cc(NC(=O)C2CCN(S(=O)(=O)c3cn(C)cn3)CC2)c1,0.9%,16.6%
NC(=O)c1c(NC(=O)CSc2nc3c(c(C(F)(F)F)n2)CCc2ccccc2-3)sc2c1CCCC2,0.4%,?
Cc1ccc(NC(=O)N(Cc2ccc3c(c2)OCO3)Cc2cc3cc4c(cc3[nH]c2=O)OCCO4)cc1,2.2%,31.6µM*
Cc1ccc(Cl)cc1NC(=O)C1CCN(S(=O)(=O)c2cccc3nonc23)CC1,-4.0%,-16.7%
O=C(c1ccc2c(c1)OCO2)c1cn(Cc2ccc(Cl)cc2)c2ccc(F)cc2c1=O,-2.7%,25.1µM*
CCC(C)n1c(=O)c2sccc2n2c(CCCC(=O)Nc3ccc(F)cc3)nnc12 (configuration not stated),0.7%,-15.5%
Cc1ccccc1NC(=O)CSc1nc2cc3c(cc2cc1C)CCC3,-5.3%,7.0%
O=C(COc1ccc(Cl)cc1)Nc1nnc(-c2ccc3c(c2)CCCC3)o1,1.2%,7.94µM*
Cc1cccc(C(=O)N/N=C/c2ccncc2)c1,0.3%,3.6%
O=C(COc1ccc(Br)cc1Br)NC(=S)Nc1cccc(CO)c1,-9.3%,?
COc1ncc2nc(CCc3ccccc3)c(=O)n(Cc3cccs3)c2n1,-1.8%,-0.8%
O=C(Nc1ccc2c(c1)CCCN2C(=O)c1cccs1)c1ccc(F)c(F)c1,-3.7%,5.3%
O=C(CSc1n[nH]c(-c2ccccc2)n1)NCCCc1ccccc1,2.0%,-2.6%
COc1cc(OC)c2c(-c3cccc(-c4ccc(OC)c(F)c4)c3)cc(=O)oc2c1,0.0%,31.6µM*
CN(C)S(=O)(=O)c1cccc(NC(=O)c2cc(-c3cccs3)nc3ccccc23)c1,-3.8%,15.8µM*
O=C(CNC(=O)/C(=C/c1ccccc1)NC(=O)c1ccc(Br)cc1)OCc1ccccc1,?,-20.4%
CCCc1nnc2n1N=C(c1ccc(-c3cc(Cl)ccc3Cl)o1)CS2,-3.1%,15.8µM*
CCOc1ccc(OCC)c(NS(=O)(=O)c2c(C(=O)N3CCC(C)CC3)c(C)n(C)c2C)c1,0.8%,?
COC(=O)c1ccc(C23CC4(C2)[C@H](CN(Cc2ccc(-c5ccccc5)cc2)[C@@H]4c2ccccc2)C3c2ccc(C(F)(F)F)cc2)cc1 (some centres not stated),1.0%,?
CCc1ccc(OC(=O)c2sc3ncn(Cc4cccc(F)c4)c(=O)c3c2C)cc1,2.9%,-5.2%
COc1ccc(C(=O)Nc2ccc(N3CCCC3)cc2)cc1,?,10µM*
Cn1c(SCC(=O)c2cc3ccccc3o2)nnc1-c1ccccc1,-10.0%,-8.9%
CCc1cccc(CC)c1NC(=O)CCS(=O)(=O)c1ccc(Br)s1,-2.7%,-8.3%
SMILES,Cruzain inh Det,Cruzain inh noDet
Cc1cccc(C(=O)NCCc2nc3ccccc3n2CCC(C)C)c1,12.6µM*,20.4%
O=C(CSc1nnc2c(n1)[nH]c1ccccc12)Nc1ccc2c(c1)OCO2,-6.0%,25.1µM*
CCN(c1ccccc1)S(=O)(=O)c1nnc(NC(=O)c2ccccc2)s1,-0.8%,1.6%
O=C(CCCn1c(=O)c2cccn2c2ccccc21)NCc1ccccc1Br,-1.9%,-5.4%
COc1cc(NC(=O)Cc2c(C(=O)O)c(C)cn2C)cc(OC)c1,-2.4%,-3.7%
COc1ccc(OC)c(-n2cnnn2)c1,5.5%,2.2%
CC(C)c1ccc(S(=O)(=O)Nc2ccc3oc4c(c3c2)C(=O)CC(C)(C)C4)cc1,-1.7%,-1.7%
O=C(/C=C/c1ccc(F)cc1)Nc1nc2ccccc2[nH]1,-2.1%,10µM*
O=C(OCc1cccc2ccccc12)C1CC(=O)N(c2ccccc2)C1 (configuration not stated),-1.8%,-1.0%
CN(C)c1ccc(C(CNC(=O)c2cccc(C(F)(F)F)c2)N2CCCC2)cc1 (configuration not stated),-0.8%,2.5%
O=C(CNC(=O)c1ccc(Cl)cc1Cl)OCc1nc2ccccc2s1,7.94µM*,3.98µM*
NC(=O)c1c(NC(=O)c2noc3c2CCCC3)sc2c1CCCC2,-12.4%,-4.0%
C/C(N=NC(=[SH+])SCc1ccccc1)=C1\C=CC=CN1.[Cl][Cu],5.0%,-8.2%
CCOc1ccc(CC(=O)NCC(c2cccs2)S(=O)(=O)c2ccc(F)c(C)c2)cc1 (configuration not stated),-5.7%,-0.2%
COc1ccc(OC)c(N2Cc3cc(C)c(C)cc3C2)c1,0.7%,15.8µM*
CCOC(=O)c1ccccc1NC(=O)c1nn(-c2ccc(C)cc2)c(=O)n(C)c1=O,3.4%,-2.1%
CCOc1ccc(S(=O)(=O)N(C)c2ccc(OCC(=O)Nc3nc(-c4cc(OC)ccc4OC)cs3)cc2)cc1,-2.4%,7.94µM*
COc1cccc(CNC(=O)C(=O)Nc2c3c(nn2-c2ccccc2)CSC3)c1,0.0%,?
O=C(CSc1nc2nccnc2c(=O)n1CCc1c[nH]c2ccccc12)Nc1ccc(F)cc1,0.1%,2.4%
COc1cc(-c2c(C#N)c(N)nc(SCc3ccncc3)c2C#N)cc(OC)c1OC,-1.1%,-0.2%
Cc1ccc(-c2csc(NC(=O)CSc3nnc4c(n3)[nH]c3ccccc34)n2)cc1,-10.4%,15.8µM*
CCN(CC)S(=O)(=O)c1cccc(C(=O)Nc2cc3oc4ccccc4c3cc2OC)c1,-4.7%,?
Cc1ccc(S(=O)(=O)Oc2ccc(/C=C(/NC(=O)c3ccccc3)C(=O)Nc3ccccc3)cc2)cc1,1.5%,12.6µM*
O=C(COC(=O)CNC(=O)c1ccccc1)Nc1nc(-c2ccccc2)cs1,25.1µM*,?
CCN(c1ccccc1)c1nnc(NC(=O)Nc2ccccc2F)s1,-3.4%,-10.6%
SMILES,Cruzain inh Det,Cruzain inh noDet
CC(C)c1ccc(C2Sc3ccccc3NC3=C2C(=O)c2ccccc23)cc1 (configuration not stated),-3.9%,10µM*
CC(=O)N1CCc2c(sc3c2c(=O)n(CCc2ccccc2)c(=O)n3Cc2ccc(Cl)cc2)C1,-7.0%,?
N#C/C(=C\c1ccc(-c2ccccc2C(=O)O)o1)c1nc2ccccc2[nH]1,-0.7%,-1.3%
Cc1ccc(NC(=S)NC(=O)c2ccc(F)cc2)cc1S(=O)(=O)Nc1ccccc1Cl,-5.2%,?
O=C(NCc1ccccc1Cl)c1ccc(NC(=O)N2CCSc3ccccc32)cc1,-6.8%,-13.4%
O=C(O)c1cc2cc(Cl)cc(Cl)c2oc1=O,-3.4%,?
Cc1cc(C)c2nc(NNC(=O)c3ccc(S(=O)(=O)N4CCc5ccccc5C4)cc3)sc2c1,3.5%,6.31µM*
CNC(=O)c1ccccc1NC(=O)c1c(O)c2c([nH]c1=O)CCCC2,-0.9%,?
CCc1cnc2c(c1SCc1c(F)cccc1Cl)c(=O)n(C)c(=O)n2C,0.0%,-5.6%
Cc1cccc(NC(=S)N/N=C/c2cccc([N+](=O)[O-])c2)c1,-13.6%,1.3%
Cc1ccc2c(=O)cc(C(=O)Nc3ccc(S(=O)(=O)N4CCCCCC4)cc3)oc2c1C,-1.5%,-0.2%
COc1ccccc1/C=C\C=N\n1c(C2CCCCC2)n[nH]c1=S,-5.5%,6.31µM*
